Activity calls are given as the source filed them.

Experimental findings from PubChem BioAssay are described below.

Assay [1] has as its target Albumin (Bos taurus) (UniProt P02769). The assay is described as follows: compounds binding labelled BSA control protein – biochemical, small-molecule microarray, Alexa647 label, 635/667 nm fluorescence, artefact control for SMM control protein annotation, profiling panel (AID 1118).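 Note: score merges 667 nm emission intensity and signal-to-noise per printed compound spot.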 Conditions: BSA-A647 binding, fluorescence 635 nm, higher = more signal.
Assay [2] can be described thus: probe aXIP binding to arrayed compounds – biochemical, NeuroSMM set, 635/667 nm fluorescence, primary screen (AID 1119).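 Note: probe is the protein aXip251-270 applied at 1 µg/mL to compound-printed slides; binding of probe to printed compounds measured as 667 nm fluorescence plus signal to noise.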 Conditions: small-molecule microarray, higher = more signal, called active from +8 up or from −8 down.
Assay [3] in a line: probe aNOTCH3 binding on compound microarray – biochemical, small-molecule microarray, 635/667 nm fluorescence, primary screen (AID 1120).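 Note: probe is a biotin-tagged antibody raised against NOTCH3 rather than NOTCH3 protein; score merges spot fluorescence near 667 nm with spot signal to noise.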 Conditions: higher = more signal.
Assay [4] is described as follows: probe aNOTCH2 binding on compound microarray – biochemical, small-molecule microarray, 635/667 nm fluorescence, primary screen (AID 1121).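 Note: score merges feature fluorescence read at 667 nm with its signal to noise.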 Conditions: higher = more signal.
Assay [5] concerns the target Carbonic anhydrase 2 (Homo sapiens) (UniProt P00918). The assay is described as follows: compounds binding carbonic anhydrase 2 – biochemical, small-molecule microarray, Alexa647-labelled CAII, profiling panel (AID 1122). To be noted: CAII-A647 binding fluorescence, higher = more signal.
Assay [6] is described as follows: COS7 lysate on small-molecule microarray, probe aHis, 635 nm (AID 1123).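 Note: z-score combines 667nm fluorescence intensity with signal-to-noise per printed compound spot.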 To be noted: COS7 cell lysate, fluorescence, higher = more signal.
Assay [7] is described as follows: probe aLAP1 signal on lysate-treated microarray – cell lysate, small-molecule microarray, COS7 lysate, primary screen (AID 1124).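 Note: lysate comes from COS7 cells expressing LAP1 and is applied at 0.3 µg/mL; score merges spot fluorescence near 667 nm with signal-to-noise over triplicate slides.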 Conditions: probe aLAP1, fluorescence, higher = more signal.
Assay [8] deals with Sam68 (KHDRBS1). Briefly: compounds binding KHDRBS1 protein – biochemical, small-molecule microarray, 635 nm fluorescence, primary screen (AID 1125).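 Note: score merges 667 nm channel intensity with signal to noise over triplicate slides.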 Conditions: higher = more signal.
The test system of assay [9] is Chordin-like protein 2 (CHRDL2). The assay is described as follows: compounds binding chordin-like 2 – biochemical, small-molecule microarray, 635 nm fluorescence, primary screen (AID 1126).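 Note: printed compound slides probed with Chrdl2 protein at 4 µg/mL for 1 h at 4 C; score merges 667 nm emission intensity with signal to noise over three replicate slides.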 To be noted: fluorescence 635 nm, higher = more signal.
The target in assay [10] is Concanavalin-A (Canavalia ensiformis) (UniProt P02866). The assay is described as follows: compounds binding concanavalin A lectin – biochemical, small-molecule microarray, Alexa647 label, 635 nm, artefact control for SMM control protein annotation, primary screen (AID 1127).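 Note: z combines 667 nm emission intensity with signal-to-noise across three replicate slides.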 Conditions: ConA-A647 binding fluorescence, higher = more signal.
Chain of Concanavalin-A (Canavalia ensiformis) (P02866 whole entry, looked up): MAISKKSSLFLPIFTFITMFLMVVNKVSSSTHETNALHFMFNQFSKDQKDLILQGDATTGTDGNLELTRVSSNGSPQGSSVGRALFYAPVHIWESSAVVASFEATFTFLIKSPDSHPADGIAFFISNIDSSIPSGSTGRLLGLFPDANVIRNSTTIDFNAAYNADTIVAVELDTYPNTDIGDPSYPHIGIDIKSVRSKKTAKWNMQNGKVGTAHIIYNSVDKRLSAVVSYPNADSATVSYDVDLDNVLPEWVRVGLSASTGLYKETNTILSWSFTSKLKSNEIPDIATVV
A short description of assay [11]: compounds binding Alexa647 anti-His antibody – biochemical, small-molecule microarray, 635 nm fluorescence, artefact control for SMM control protein annotation, primary screen (AID 1128).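 Note: score merges feature fluorescence with signal-to-noise for each printed compound spot.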 To be noted: higher = more signal.
Assay [12] has as its system Human papillomavirus type 1a E7 protein (residues 1-88). The assay is described as follows: HPV1a E7 small-molecule binders, primary screen, biochemical, small-molecule microarray, residues 1-88, 635 nm (AID 1129). Conditions: small-molecule microarray binding, fluorescence 635 nm; higher = more signal.
Assay [13] deals with Focal adhesion kinase 1 (Homo sapiens) (UniProt Q05397). The assay is described as follows: PTK2 protein binding on printed compound slides – biochemical, small-molecule microarray, 635/667 nm fluorescence, BSA, DTT, primary screen (AID 1130).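 Note: composite of spot emission at 667 nm and signal to noise over triplicate slides.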 Conditions: 635 nm fluorescence, higher = more signal.
Chain of Focal adhesion kinase 1 (Homo sapiens) (Q05397 whole entry, looked up): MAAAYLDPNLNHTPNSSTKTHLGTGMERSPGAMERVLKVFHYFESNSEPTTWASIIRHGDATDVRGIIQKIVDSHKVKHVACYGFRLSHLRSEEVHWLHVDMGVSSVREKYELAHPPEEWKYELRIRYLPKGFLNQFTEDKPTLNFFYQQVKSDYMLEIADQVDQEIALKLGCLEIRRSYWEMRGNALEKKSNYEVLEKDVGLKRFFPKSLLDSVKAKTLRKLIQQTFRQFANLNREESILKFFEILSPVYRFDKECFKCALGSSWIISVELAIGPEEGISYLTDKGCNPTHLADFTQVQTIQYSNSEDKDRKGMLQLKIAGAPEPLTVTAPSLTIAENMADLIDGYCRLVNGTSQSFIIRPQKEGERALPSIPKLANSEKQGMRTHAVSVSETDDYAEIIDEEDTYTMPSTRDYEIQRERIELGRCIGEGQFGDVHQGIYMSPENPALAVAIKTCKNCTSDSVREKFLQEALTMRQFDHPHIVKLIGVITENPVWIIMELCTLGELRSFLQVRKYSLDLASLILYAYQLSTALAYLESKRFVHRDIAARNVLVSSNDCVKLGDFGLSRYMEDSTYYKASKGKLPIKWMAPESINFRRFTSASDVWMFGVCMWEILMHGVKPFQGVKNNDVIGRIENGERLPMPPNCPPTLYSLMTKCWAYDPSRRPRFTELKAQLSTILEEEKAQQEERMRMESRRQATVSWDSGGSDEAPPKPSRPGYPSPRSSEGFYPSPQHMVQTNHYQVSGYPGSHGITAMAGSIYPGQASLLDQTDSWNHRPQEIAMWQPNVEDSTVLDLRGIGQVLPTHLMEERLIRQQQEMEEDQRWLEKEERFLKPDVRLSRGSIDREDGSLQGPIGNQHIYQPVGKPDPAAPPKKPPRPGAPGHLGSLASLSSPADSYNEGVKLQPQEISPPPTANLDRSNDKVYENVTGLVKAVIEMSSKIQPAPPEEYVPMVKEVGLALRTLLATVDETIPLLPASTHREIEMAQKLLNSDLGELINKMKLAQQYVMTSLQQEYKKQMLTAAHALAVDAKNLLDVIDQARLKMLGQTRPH
Assay [14] relates to Fibrinogen (Alexa647-labelled). Briefly: Alexa647-fibrinogen binding to printed small molecules – biochemical, small-molecule microarray, 635/667 nm fluorescence, artefact control for SMM control-protein annotation, profiling panel (AID 1131).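 Note: z-score merges 667 nm fluorescence with per-spot signal-to-noise over triplicate slides.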 To be noted: fibrinogen-A647 binding fluorescence, higher = more signal.
The target in assay [15] is Follistatin (Homo sapiens) (UniProt P19883). Briefly: FST protein binding to printed compounds – biochemical, small-molecule microarray, 635/667 nm fluorescence, primary screen (AID 1132). To be noted: 635 nm fluorescence, higher = more signal.
Chain of Follistatin (Homo sapiens) (P19883 whole entry, looked up): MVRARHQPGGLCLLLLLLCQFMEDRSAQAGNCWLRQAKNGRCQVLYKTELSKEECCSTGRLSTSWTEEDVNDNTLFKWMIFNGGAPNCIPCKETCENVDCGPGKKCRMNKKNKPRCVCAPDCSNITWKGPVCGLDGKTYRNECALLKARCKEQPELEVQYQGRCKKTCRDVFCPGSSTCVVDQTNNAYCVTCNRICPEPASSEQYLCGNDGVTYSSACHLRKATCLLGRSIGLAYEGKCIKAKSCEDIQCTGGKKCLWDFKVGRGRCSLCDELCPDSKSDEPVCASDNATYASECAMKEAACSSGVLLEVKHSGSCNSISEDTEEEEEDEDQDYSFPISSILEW
Assay [16] has as its target Fibroblast growth factor 2 (Homo sapiens) (UniProt P09038). Briefly: basic fibroblast growth factor binding to printed compounds – biochemical, small-molecule microarray, 635/667 nm fluorescence, primary screen (AID 1133). Conditions: FGF2, fluorescence 635/667, higher = more signal.
Assay [17] in a line: JC-1 mitochondrial potential readout, lung cancer cells – cell-based, A549, JC-1 fluorescence, basal, 24 h, 100 nL, profiling panel (AID 1138).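 Note: A549 lung adenocarcinoma cells under basal conditions with no added stimulus; test concentration not given here.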 To be noted: higher = more signal.
The subject of assay [18] is Lefty1. Briefly: Lefty1 protein binding to printed compounds – biochemical, small-molecule microarray, 635/667 nm fluorescence, primary screen (AID 1139). To be noted: fluorescence 635/667, higher = more signal.
Assay [19] relates to wheat germ agglutinin (Triticum aestivum), Alexa647-labelled. The assay is described as follows: Alexa647-WGA lectin binding to printed small molecules – biochemical, small-molecule microarray, 635/667 nm fluorescence, artefact control for SMM control-protein annotation, profiling panel (AID 1140).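 Note: score merges 667 nm feature emission with signal to noise over triplicate slides.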 Conditions: WGA-A647 binding, 635 nm fluorescence, higher = more signal.
In assay [20] the target is Luciferin 4-monooxygenase (Photinus pyralis) (UniProt P08659). Briefly: inhibition of purified Photinus pyralis luciferase – biochemical, luminescence, purified enzyme, 2006 set, primary screen (AID 1141).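 Note: cell-free assay with purified firefly luciferase at 100 ng per well in PBS; test concentration not given here.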 To be noted: purified firefly luciferase, SteadyGlo luminescence, 30 min; higher = more signal, called active from +8 up or from −8 down.
Chain of Luciferin 4-monooxygenase (Photinus pyralis) (P08659 whole entry, looked up): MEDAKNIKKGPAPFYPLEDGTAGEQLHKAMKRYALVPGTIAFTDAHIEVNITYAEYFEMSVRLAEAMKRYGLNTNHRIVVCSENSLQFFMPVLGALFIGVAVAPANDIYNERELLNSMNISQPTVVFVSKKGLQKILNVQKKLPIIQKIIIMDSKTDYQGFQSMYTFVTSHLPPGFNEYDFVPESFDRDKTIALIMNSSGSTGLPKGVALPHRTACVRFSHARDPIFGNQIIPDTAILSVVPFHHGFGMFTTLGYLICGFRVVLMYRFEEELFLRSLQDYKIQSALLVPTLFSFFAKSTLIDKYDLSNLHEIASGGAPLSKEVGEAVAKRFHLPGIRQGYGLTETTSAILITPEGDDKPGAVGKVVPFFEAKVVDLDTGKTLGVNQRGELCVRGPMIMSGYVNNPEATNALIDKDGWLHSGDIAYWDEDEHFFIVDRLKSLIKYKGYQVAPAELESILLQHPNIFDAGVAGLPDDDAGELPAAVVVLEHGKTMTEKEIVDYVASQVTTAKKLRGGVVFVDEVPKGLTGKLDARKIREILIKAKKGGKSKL

Chain of Fibroblast growth factor 2 (Homo sapiens) (P09038 whole entry, looked up): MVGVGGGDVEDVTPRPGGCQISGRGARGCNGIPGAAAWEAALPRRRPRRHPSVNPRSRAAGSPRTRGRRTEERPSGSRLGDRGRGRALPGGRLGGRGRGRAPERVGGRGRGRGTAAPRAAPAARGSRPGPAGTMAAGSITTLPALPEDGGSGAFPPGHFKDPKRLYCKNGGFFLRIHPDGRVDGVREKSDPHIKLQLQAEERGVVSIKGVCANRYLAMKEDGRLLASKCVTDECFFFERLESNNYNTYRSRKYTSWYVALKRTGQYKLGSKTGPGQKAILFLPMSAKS
Chain of Albumin (Bos taurus) (P02769 whole entry, looked up): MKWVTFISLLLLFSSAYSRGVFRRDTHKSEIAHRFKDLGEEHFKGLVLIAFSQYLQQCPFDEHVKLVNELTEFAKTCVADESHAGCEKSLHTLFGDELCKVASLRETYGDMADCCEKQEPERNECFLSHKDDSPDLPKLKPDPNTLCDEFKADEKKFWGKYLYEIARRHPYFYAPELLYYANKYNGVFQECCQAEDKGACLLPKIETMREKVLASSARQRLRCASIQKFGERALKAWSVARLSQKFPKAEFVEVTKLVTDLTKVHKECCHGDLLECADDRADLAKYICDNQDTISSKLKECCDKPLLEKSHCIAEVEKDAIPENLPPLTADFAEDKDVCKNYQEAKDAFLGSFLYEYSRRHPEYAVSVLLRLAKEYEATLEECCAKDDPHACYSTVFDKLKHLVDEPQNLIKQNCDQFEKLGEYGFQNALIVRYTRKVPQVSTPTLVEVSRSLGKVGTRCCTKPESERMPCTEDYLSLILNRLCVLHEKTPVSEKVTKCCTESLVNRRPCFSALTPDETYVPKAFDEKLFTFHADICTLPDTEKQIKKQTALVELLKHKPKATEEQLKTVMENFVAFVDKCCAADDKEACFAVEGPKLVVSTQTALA

`C=C[C@H](C)[C@@H](OC(=O)Nc1ccc(OC)cc1)c1ccc(O)c2ccccc12`: the composite z-score is -0.964 in assay [1]; -0.118 in [3]; -0.167 in [4]; 0.742 in assay [5]; 0.832 in assay [6]; 0.152 in [7]. For the same molecule, the composite z-score in [8] is 0.357; in [9], 0.257; in [10], -0.365; in assay [11], 0.965; in assay [12], 0.0812; in assay [13] it was -0.603. For the same molecule, the composite z-score in assay [14] was -0.95; in assay [15], 0.999; in assay [16], 0.0495; in [18], 1.04; in [19] it was -0.235. Further, the composite Z-score in assay [2] was -0.734 (inactive). Besides, the figures for the z-score in assay [17] and in [20] were -1.64 and -5.17 (inactive), respectively.

With `COc1cc2c(cc1O)C(c1cccs1)N(C)CC2` (stereo not given), the composite z-score in assay [1] was 0.393; in assay [3], -0.28; in [4], -0.182; in assay [5], 0.311; in [6], 0.0056; in assay [7], -0.465. The composite z-score in assay [8] is -1.2; in [9], -0.231; in assay [10] it was -1.2; in assay [11], -1; in assay [12], -1.33; in assay [13] it was 0.756. The composite z-score in assay [14] was -0.861; in [15], -0.123; in assay [16], -0.0571; in assay [18] it was -0.574; in assay [19], -1.05. Also, the composite Z-score in assay [2] is -0.0667 (inactive). Moreover, the z-score is -0.278 in [17] and 0.146 (inactive) in assay [20].

`O=C1O[C@H](c2ccccc2)[C@H](c2ccccc2)N2[C@H]1[C@@H](C(=O)N1CCCCCCC1)[C@]1(C(=O)Nc3ccc(C#CCCO)cc31)[C@H]2c1ccccc1OCCO`: the composite z-score was found to be 0.536 in assay [1]; 2.31 in assay [3]; 1.14 in assay [4]; 1.12 in [5]; 5.54 in [6]; 1.3 in [7]. The composite z-score in assay [8] was 1.35; in assay [9], 1.7; in assay [10] it was 1.21; in [11] it was 3.55; in [12], 1.36; in assay [13] it was 5.56. Also, the composite z-score stood at 1.02 in assay [14]; 1.58 in [15]; 1.16 in assay [16]; 1.93 in assay [18]; 1.64 in [19]. The composite Z-score in [2] was 10.7 (active). The z-score in [17] was 0.372; in assay [20], -1.35 (inactive).

For the molecule `COc1cc(C(O)C2C=CC3C(=O)NC(=O)C3N2Nc2ccccn2)cc(OC)c1OC` (stereo not given), the composite z-score in assay [1] was 0.354; in [3], -0.108; in [4], 0.0339; in assay [5], 0.749; in [6], 2.43; in assay [7], -0.0653. The composite z-score in [8] turned out to be 0.466; in [9], 0.361; in assay [10] it was 0.585; in assay [11] it was 1.26; in assay [12], 0.852; in assay [13] it was 0.184. Moreover, the composite z-score was 0.764 in assay [14]; 0.169 in assay [15]; 0.158 in assay [16]; -0.188 in [18]; 0.0705 in [19]. In addition, the composite Z-score in assay [2] is 0.183 (inactive). Also, the z-score was 0.623 in assay [17] and -0.0958 (inactive) in assay [20].

For the molecule `CO[C@H]1O[C@H](CO)[C@@H](OC(=O)Nc2ccc(C(F)(F)F)cc2)[C@H](OC(=O)Nc2ccc3c(c2)OCO3)[C@@H]1OC(=O)Nc1ccc2c(c1)OCO2`, the composite z-score in assay [1] was 0.835; in assay [3], 0.149; in assay [4], -0.164; in assay [5] it was 0.238; in assay [6] it was 1.83; in [7] it was 0.579. Further, the composite z-score in [8] was 1.33; in [9], 0.0643; in [10] it was 1.14; in assay [11], 2.18; in assay [12] it was 1.22; in assay [13] it was 1.43. The composite z-score is 0.607 in assay [14]; 1.17 in assay [15]; 0.397 in assay [16]; 0.537 in [18]; 0.729 in [19]. Further, the composite Z-score in assay [2] was -0.279 (inactive). For the same molecule, the z-score in [17] was -0.656; in assay [20] it was -17.3 (active).

As for `COc1cc2c(cc1OC)CN(C(=O)[C@H]1[C@@H]3C(=O)O[C@@H](c4ccccc4)[C@@H](c4ccccc4)N3[C@@H](c3ccc(O)cc3)[C@]13C(=O)Nc1ccccc13)CC2`, the composite z-score in assay [1] was -0.134; in [3], -0.0672; in [4], 0.0481; in assay [5], 0.402; in assay [6], 2.34; in assay [7], 0.399. Besides, the composite z-score in assay [8] came out at 1.07; in assay [9], 0.139; in assay [10] it was 0.777; in assay [11], 1.65; in assay [12] it was 1.19; in [13] it was 0.81. Further, the composite z-score in assay [14] was found to be 0.253; in [15], 0.354; in assay [16], 0.39; in assay [18], 0.331; in assay [19], 0.115. Further, the composite Z-score in assay [2] was 2.52 (inactive). Further, the z-score in assay [17] is -0.517; in [20], -0.204 (inactive).
